Where “and” joins values, the source holds several entries; their conditions need not be identical. Identical values can stand only once. Records with an inconclusive call do not appear. Calls of active or inactive are those of the source. Unless noted, the call rests on the fitted dose curve; in most records, active means well fitted curve in the direction sought with a large enough effect; inconclusive means small, poorly fitted or top-dose-only effect, or another doubt; inactive means no such curve, though single readings can be large; an effect the other way counts as inactive or inconclusive.
Assays:
[1] = molecular target: Cellular tumor antigen p53 (Homo sapiens) (UniProt P04637); assay: Primary qHTS for small molecule compounds that upregulate eGFP-tagged delta133p53alpha (in N-terminal) cells. (AID 2060322); details: NCI-H358 eGFP-delta133p53alpha fluorescence, 24 h; activation: hits give high values;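 further: series mostly up to about 56 µM; 0% = DMSO vehicle and 100% = reference activator; nearly all actives have a fitted effect of over 75% in size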
Cellular tumor antigen p53 (Homo sapiens), sequence (P04637 whole entry, looked up): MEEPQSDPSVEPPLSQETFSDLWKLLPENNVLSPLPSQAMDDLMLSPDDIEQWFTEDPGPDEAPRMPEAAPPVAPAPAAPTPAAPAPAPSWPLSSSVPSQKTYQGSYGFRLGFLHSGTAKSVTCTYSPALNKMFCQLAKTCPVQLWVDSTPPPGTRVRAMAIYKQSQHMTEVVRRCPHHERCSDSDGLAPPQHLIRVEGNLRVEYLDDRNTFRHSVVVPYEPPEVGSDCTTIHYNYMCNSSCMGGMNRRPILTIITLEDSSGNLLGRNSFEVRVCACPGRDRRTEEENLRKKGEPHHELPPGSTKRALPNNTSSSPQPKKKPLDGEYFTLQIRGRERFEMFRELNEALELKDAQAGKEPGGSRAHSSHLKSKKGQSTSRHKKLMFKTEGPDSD
Outline: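 NCI-H358 cells pre-induced 24 h with 10 ng/ml doxycycline to express N-terminal eGFP-delta133p53alpha, then dosed 24 h at 37C without doxycycline; fixed, Hoechst-stained, GFP intensity by laser scanning cytometry, normalized to DMSO (0%) and 57.5 uM 5-azacytidine (100%).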

[2] = molecular target: Cellular tumor antigen p53 (Homo sapiens) (UniProt P04637); assay: Primary qHTS for small molecule compounds that upregulate eGFP-tagged delta133p53alpha (in C-terminal) cells. (AID 2060324);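 further: 0% = DMSO wells and 100% = 57.5 µM 5-azacytidine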
Outline: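 NCI-H358 cells with doxycycline-inducible D133p53a-eGFP (C-terminal tag), pre-induced 24 h with 100 ng/ml doxycycline, plated 800/well in doxycycline-free medium and treated 24 h at 37 °C with compound titrations. Cells were then fixed and Hoechst-stained, and GFP intensity was read by laser scanning cytometry.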

[3] = molecular target: Aldehyde dehydrogenase, mitochondrial (Homo sapiens) (UniProt P05091); assay: qHTS for Inhibitors of the Aldehyde Dehydrogenase Family (ALDH2) Validation screens (AID 2061302; active means well fitted inhibition curve with a large enough effect; title and protocol of this record describe different tests;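 further: plate controls were DMSO vehicle for no effect and maximal DPI positive control response for full effect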)
[4] = molecular target: Aldehyde dehydrogenase, mitochondrial (Homo sapiens) (UniProt P05091); assay: qHTS for Inhibitors of the Aldehyde Dehydrogenase Family (ALDH2) Confirmatory screens (AID 2061303; active means well fitted inhibition curve with a large enough effect; title and protocol of this record describe different tests; further: on the % scale 0 is the no-effect control and ±100 the full control effect; nearly all actives have a fitted effect of over 45% in size)
[5] = qHTS for Inhibitors of the Aldehyde Dehydrogenase Family (ALDH1A2, ALDH1A3, ALDH2, ALDH3A1) (AID 2061307); further: on the % scale 0 is the no-effect control and ±100 the full control effect; nearly all actives have a fitted effect of over 50% in size
[6] = molecular target: Retinaldehyde dehydrogenase 3 (Homo sapiens) (UniProt P47895); assay: qHTS for Inhibitors of the Aldehyde Dehydrogenase Family (ALDH1A3) Confirmatory screens (AID 2061311); further: on the % scale 0 is the no-effect control and ±100 the full control effect; nearly all actives have a fitted effect of over 60% in size
[7] = molecular target: Retinaldehyde dehydrogenase 3 (Homo sapiens) (UniProt P47895); assay: qHTS for Inhibitors of the Aldehyde Dehydrogenase Family (ALDH1A3) Validation screen (AID 2061312); further: on the % scale 0 is the no-effect control and ±100 the full control effect; nearly all actives have a fitted effect of over 45% in size
[8] = molecular target: Retinal dehydrogenase 2 (Homo sapiens) (UniProt O94788); assay: qHTS for Inhibitors of the Aldehyde Dehydrogenase Family (ALDH1A2) Confirmation screens (AID 2061314); further: on the % scale 0 is the no-effect control and ±100 the full control effect; nearly all actives have a fitted effect of over 65% in size
[9] = molecular target: Retinaldehyde dehydrogenase 3 (Homo sapiens) (UniProt P47895); assay: qHTS for Inhibitors of the Aldehyde Dehydrogenase Family (ALDH1A3) Primary screen (AID 2061315);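 further: plate controls were DMSO vehicle for no effect and reference inhibitor for full effect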
[10] = molecular target: Aldehyde dehydrogenase 1A1 (Homo sapiens) (UniProt P00352); assay: qHTS for Inhibitors of the Aldehyde Dehydrogenase Family (ALDH1A1) Confirmatory screens (AID 2061316); further: on the % scale 0 is the no-effect control and ±100 the full control effect; nearly all actives have a fitted effect of over 65% in size
[11] = molecular target: Aldehyde dehydrogenase, mitochondrial (Homo sapiens) (UniProt P05091); assay: qHTS for Inhibitors of the Aldehyde Dehydrogenase Family (ALDH2) Primary screen (AID 2061308);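 further: plate controls were vehicle for no effect and reference inhibitor for full effect; nearly all actives have a fitted effect of over 55% in size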

CN1CCc2cc(NC(=O)Nc3cccnc3)ccc21
inactive: activation [1] -9.58% | Potency [2] | Potency [3]

Brc1ccc([C@H]2CN3CCSC3=N2)cc1
inactive: activation [1] -4.33% and 7.97% | Potency [2] | Potency [3] | Potency [4] | Potency [5] | Potency [6] | Potency [7] | Potency [8] | Potency [9] | Potency [10]

CCCN1C[C@H](CSC)C[C@@H]2c3cccc4[nH]cc(c34)C[C@H]21
inactive: activation [1] 7.67% and 9.97% | Potency [2] | Potency [3] | Potency [11] | Potency [9]
